PubChem BioAssay (NCATS)
Inconclusive results are not listed. Calls of active or inactive are those of the source. Calls come from the whole dose curve; as a rule, active = well fitted cell-killing curve with a large enough effect; inconclusive = small, poorly fitted or top-dose-only effect; inactive = flat fitted curve, though single readings scatter.

Assay: SDT Cancer Cell Toxicity qHTS against the NCATS CANVASS Library (AID 1347365); note: nearly all actives have a fitted effect of over 60% in size
Settings: SDT dog glioma viability, ATP luminescence, 72 h; series mostly up to 46.1 µM; activity change, negative = cytotoxicity: at the top concentration
Text: Natural products and their derivatives continue to be wellsprings of nascent therapeutic potential. However, many laboratories have limited resources for biological evaluation, leaving their previously isolated or synthesized compounds largely or completely untested. To address this issue, the Canvass library of natural products was assembled (https://tripod.nih.gov/canvass), in collaboration with academic and industry researchers, for quantitative high-throughput screening (qHTS) across a diverse set of cell-based and biochemical assays. The pure (>85% purity by liquid chromatography/mass spectrometry [LC/MS]) Canvass library of 346 natural products were submitted by 45 academic laboratories and companies around the world. We collected pure natural products to circumvent deconvolution and structure elucidation due to time and resource limitations. The library was formatted into 1536-well plates and evaluated in 50 qHTS (in an 11-pnt concentration series) bioassays with broad scope of disease-relevant mechanisms. The resulting data set from 50 different assays was then systematically analyzed to identify overall trends and specific natural products with interesting biological activities. Reported herein are the results of each individual qHTS and their corresponding assay protocol. This assay uses ATP (luminescence) content to measure the cytotoxiciy of compounds on SDT dog glioma cancer cell line. National Center for Advancing Translational Sciences (NCATS), Rockville, MD National Institute of Health (NIH), Bethesda, Maryland
Cancer Cell Toxicity qHTS protocol: for cell lines G06, J3T, and SDT. 1. In a 1536 well, tissue culture treated white solid bottom plates (Corning 7494), 5 uL of SDT cell solution (final concentration of 500 cells / well) was dispensed using the Multidrop Combi dispenser (Thermo Fisher Scientific) into columns 2, 3, 5-48. 2. Control and Compounds were pin transferred (~23 nL volume) to the assay plates via Wako Pin-tool (Wako Automation, Richmond VA) equipped with a 1536 pin head. The compounds were transferred to columns 5-48 resulting in a final concentration ranging from 0.17 nM to 103 uM. Dose response titration of Bortezomib was pin transferred into column 2 (1mM; 1:2 dilution; 16 points) resulting to a final concentration range of 0.1 nM - 4.6 uM. 3. The assay plates were further incubated in the at 37C, 5% CO2, 95% Rh for 72 hr. 4. After incubation, 3 uL of CellTiterGlo reagent (Promega) was added to the assay plates (column 1-48, rows 1-32) and centrifuged for 15 sec at 1000 rpm to remove bubbles. 5. Luminescence signal was acquired via the ViewLux plate reader (PerkinElmer) using a clear emission filter, 2 sec exposure, and 1x binning settings.
% is set by controls: 0 for no effect and ±100 for the full control effect; potency is the fitted concentration of half-maximal effect.

Compound | Potency | activity change, negative = cytotoxicity | outcome
CCC(=O)CCCCC[C@@H]1NC(=O)[C@H]2CCCCN2C(=O)[C@H]([C@@H](C)CC)NC(=O)[C@H](Cc2cn(OC)c3ccccc23)NC1=O | 1.05 µM (active) | – | –
O=C(c1ccccc1O)c1[nH]c(Cl)c(Cl)c1-n1c(C(=O)c2ccccc2O)cc(Cl)c1Cl | 2.35 µM (active) | – | –
CC=C1CN(C=O)[C@H]2C[C@@H]1[C@@H](C(=O)OC)[C@@]13CCOC21Nc1ccccc13 (some centres not stated) | – | -10.1% (inactive) | –
C=C1[C@@H](C)[C@H]2[C@H](Cc3ccccc3)NC(=O)[C@]23OC(=O)/C=C/[C@H](O)CCC[C@@H](C)C/C=C/[C@H]3[C@@H]1O | 2.64 µM (active) | – | –
CCC[C@H]1CC[C@H]2[C@H](C)CCC[C@H]2N1 | – | 11.9% (inactive) | –
CC(=O)N[C@H]1CCN2CCC[C@H]12 | – | 0.13% [at 103 µM] (inactive) | –
CNCCc1ccccc1 | 0.0469 µM (active) | – | –
CO[C@@H](/C=C/CC/C=C/C(=O)O)[C@@H](O)[C@H](C)[C@@H](O)/C(C)=C/[C@H](C)C(=O)CCCC1CC(=O)NC(=O)C1 | – | -4.6% (inactive) | –
NCCc1ccccc1 | – | 12.5% (inactive) | –
CNCCc1ccc(O)cc1 | – | 1.78% (inactive) | –
CC[N@@+]1([O-])C[C@]2(C)CC[C@@H](O)[C@@]34C5C[C@H]6CC[C@@]5(C(C[C@H]23)C41)[C@H](O)[C@@]6(O)CO (some centres not stated) | – | -7.09% (inactive) | –
CCCCC[C@@H]1OC(=O)[C@@H](C)N(C)C(=O)[C@H](CCCCC)OC(=O)C(C)N(C)C(=O)[C@H](CCCCC)OC(=O)[C@@H](C)N(C)C(=O)[C@H](CCCCC)OC(=O)C(C)N(C)C1=O (some centres not stated) | 16.6 µM (active) | – | –
CC1=CC(=O)C2=C(C)C[C@H](O)[C@@H]3[C@H](OC(=O)[C@@H]3C)[C@@H]12 | – | 9.37% (inactive) | –
C[C@]12CC(O)C3[C@@H](CCC4C[C@@H](O)CC[C@@]43CO)[C@@]1(O)CCC2C1=CC(=O)OC1 (some centres not stated) | 2.64 µM (active) | – | –
CC1=CC2CC[C@@H]3[C@@H](C)C[C@H](C)[C@@H](C1)N23 (some centres not stated) | – | – | inactive
COc1ccc(C23Oc4cc(OC)cc(OC)c4[C@](O)([C@H](c4ccccc4)C2C(=O)NCCCCNC(=O)c2ccccc2)[C@@H]3O)cc1 (some centres not stated) | – | 6.67% (inactive) | –
C[C@@H]1CC[C@@H](c2ccoc2)N2C[C@@]3(CC[C@@H]12)CS[C@@]1(CC[C@H]2[C@H](C)CC[C@@H](c4ccoc4)N2[C@@H]1O)C3 | 6.62 µM (active) | – | –
CO[C@@H](/C=C/CC/C=C/C(=O)O)[C@@H](O)[C@H](C)/C=C(\C)[C@@H](O)[C@H](C)C(=O)CCCC1CC(=O)NC(=O)C1 | – | 0.0751% (inactive) | –
COc1ccc2c(c1)[nH]c1c(C)nccc12 | 24.1 µM (active) | – | –
COC(=O)C1=C2Nc3ccccc3[C@@]23CCN2CC(C(C)=O)C1C[C@H]23 (some centres not stated) | – | 2.78% (inactive) | –
CCCC[C@@H]1CC[C@H]2CCCC(CCC)N12 (some centres not stated) | – | -1.72% (inactive) | –
CCN1C[C@]2(C)CC[C@@H](O)[C@]34C1[C@H](C[C@H]23)C12CCC(CC14)[C@](O)(CO)[C@H]2O (some centres not stated) | – | 1.39% (inactive) | –
